Data taken from PubChem BioAssay.
For part of these data: Potency and affinity values are given separately. Calls of active or inactive are those of the source. Unless noted, no rule for the calls is given here.

What was measured:
[1] = antimalarial activity against Dd2 strain (AID 2302;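 active = growth inhibition above 50% at the single 2 µM test dose, taken to imply half-maximal potency below 2 µM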;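 also: 0% = DMSO untreated growth and 100% = chloroquine plus artemisinin killed control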); conditions: P. falciparum Dd2 in RBCs, LDH growth readout, 72 h; at 2 µM; active compounds read high
[2] = HepG2 cytotoxicity, primary screen, cytotoxicity control for P. falciparum antimalarial project, cell-based, ATP luminescence (AID 2303;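 active = inhibition above 50%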;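 also: 0% = DMSO wells and 100% = digitonin-killed cells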); conditions: HepG2 viability, 24-48 h, at 10 µM, active compounds read high
[3] = biological target: L-lactate dehydrogenase (Plasmodium falciparum (isolate CDC / Honduras)) (UniProt Q27743); assay: PfLDH activity inhibition – cell lysate, 3D7 strain, counter-screen for P. falciparum growth inhibition project (AID 2304);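 also: 0% = vehicle and 100% = reference inhibitor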; conditions: P. falciparum 3D7 crude extract, LDH APAD/NBT absorbance; at 2 µM; active compounds read high
Sequence of L-lactate dehydrogenase (Plasmodium falciparum (isolate CDC / Honduras)) (Q27743 whole entry, looked up): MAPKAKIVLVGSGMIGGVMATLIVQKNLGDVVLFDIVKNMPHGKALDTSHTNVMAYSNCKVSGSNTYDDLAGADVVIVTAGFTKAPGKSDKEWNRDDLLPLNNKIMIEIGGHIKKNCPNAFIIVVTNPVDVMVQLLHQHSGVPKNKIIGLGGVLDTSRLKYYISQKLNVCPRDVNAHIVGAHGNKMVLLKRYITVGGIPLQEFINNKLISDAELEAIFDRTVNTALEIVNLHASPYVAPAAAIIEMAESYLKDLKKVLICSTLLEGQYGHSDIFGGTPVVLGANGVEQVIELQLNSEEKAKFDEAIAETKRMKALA

[4] = inhibition of 3D7 malaria parasite growth – strain 3D7 (AID 2306);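 also: 0% = DMSO wells and 100% = chloroquine plus artemisinin control wells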; conditions: P. falciparum 3D7 erythrocytic growth, LDH absorbance, 72 h; at 2 µM; active compounds read high
[5] = biological target: Calcium-dependent protein kinase 1 (Plasmodium falciparum (isolate 3D7)) (UniProt P62344); assay: PfCDPK1 kinase inhibitors, biochemical, TCAMS library (AID 1159585; cut-off not given, nearly all actives have IC50 up to about 0.98 µM;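 also: inhibitors leave more ATP so luminescence rises with inhibition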); conditions: recombinant PfCDPK1, Kinase-Glo ATP depletion luminescence
Sequence of Calcium-dependent protein kinase 1 (Plasmodium falciparum (isolate 3D7)) (P62344 whole entry, looked up): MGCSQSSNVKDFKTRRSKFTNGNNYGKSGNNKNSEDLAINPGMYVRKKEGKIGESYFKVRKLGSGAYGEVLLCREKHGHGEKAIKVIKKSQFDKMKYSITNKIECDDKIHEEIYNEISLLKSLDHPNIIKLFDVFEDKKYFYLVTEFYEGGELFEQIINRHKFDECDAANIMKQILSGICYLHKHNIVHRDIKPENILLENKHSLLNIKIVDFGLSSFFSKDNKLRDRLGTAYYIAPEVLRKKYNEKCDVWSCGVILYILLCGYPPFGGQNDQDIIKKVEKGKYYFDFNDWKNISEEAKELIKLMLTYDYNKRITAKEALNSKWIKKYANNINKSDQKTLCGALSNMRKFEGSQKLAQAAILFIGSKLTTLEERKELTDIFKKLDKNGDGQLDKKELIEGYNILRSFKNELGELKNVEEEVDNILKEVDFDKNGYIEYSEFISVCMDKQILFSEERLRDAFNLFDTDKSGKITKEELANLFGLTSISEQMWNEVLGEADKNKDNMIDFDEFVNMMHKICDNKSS

[6] = biological target: Plasmodium falciparum protein kinase 6 (PK6, PF3D7_1337100) (UniProt Q8IDW1); assay: PfPK6 kinase inhibitors, biochemical, TCAMS library (AID 1159586); conditions: recombinant PfPK6, Kinase-Glo ATP depletion luminescence
Sequence of Plasmodium falciparum protein kinase 6 (PK6, PF3D7_1337100) (Q8IDW1 1-305): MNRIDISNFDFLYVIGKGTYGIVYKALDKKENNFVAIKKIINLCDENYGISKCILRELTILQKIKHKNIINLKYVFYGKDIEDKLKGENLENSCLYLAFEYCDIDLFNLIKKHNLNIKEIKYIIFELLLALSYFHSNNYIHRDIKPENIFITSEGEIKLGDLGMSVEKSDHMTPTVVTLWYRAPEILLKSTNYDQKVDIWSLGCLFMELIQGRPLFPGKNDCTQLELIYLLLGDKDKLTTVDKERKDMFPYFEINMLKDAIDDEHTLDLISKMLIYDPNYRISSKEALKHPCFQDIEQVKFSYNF

[7] = biological target: Protein kinase 7 (PK7), Plasmodium falciparum 3D7 (PF3D7_0213400) (UniProt Q7YTF7); assay: inhibition of Plasmodium PK7 catalytic activity – biochemical, TCAMS antimalarial set, Kinase-Glo luminescence (AID 1159587); conditions: recombinant PfPK7, Kinase-Glo ATP depletion luminescence
Sequence of Protein kinase 7 (PK7), Plasmodium falciparum 3D7 (PF3D7_0213400) (Q7YTF7 1-343): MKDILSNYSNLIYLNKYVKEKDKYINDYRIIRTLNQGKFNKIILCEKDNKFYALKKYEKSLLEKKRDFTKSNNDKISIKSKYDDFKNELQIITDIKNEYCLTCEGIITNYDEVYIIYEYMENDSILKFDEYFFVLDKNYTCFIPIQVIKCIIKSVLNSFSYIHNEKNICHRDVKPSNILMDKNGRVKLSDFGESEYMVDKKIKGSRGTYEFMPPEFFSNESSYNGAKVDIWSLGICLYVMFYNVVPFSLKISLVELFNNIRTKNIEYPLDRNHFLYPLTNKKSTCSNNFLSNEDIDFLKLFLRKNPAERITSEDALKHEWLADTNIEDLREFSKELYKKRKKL

[8] = biological target: Calcium-dependent protein kinase 4 (Plasmodium falciparum (isolate 3D7)) (UniProt Q8IBS5); assay: PfCDPK4 kinase inhibitors, biochemical, TCAMS library (AID 1159588; cut-off not given, nearly all actives have IC50 up to about 0.91 µM); conditions: recombinant PfCDPK4, Kinase-Glo ATP depletion luminescence
Sequence of Calcium-dependent protein kinase 4 (Plasmodium falciparum (isolate 3D7)) (Q8IBS5 whole entry, looked up): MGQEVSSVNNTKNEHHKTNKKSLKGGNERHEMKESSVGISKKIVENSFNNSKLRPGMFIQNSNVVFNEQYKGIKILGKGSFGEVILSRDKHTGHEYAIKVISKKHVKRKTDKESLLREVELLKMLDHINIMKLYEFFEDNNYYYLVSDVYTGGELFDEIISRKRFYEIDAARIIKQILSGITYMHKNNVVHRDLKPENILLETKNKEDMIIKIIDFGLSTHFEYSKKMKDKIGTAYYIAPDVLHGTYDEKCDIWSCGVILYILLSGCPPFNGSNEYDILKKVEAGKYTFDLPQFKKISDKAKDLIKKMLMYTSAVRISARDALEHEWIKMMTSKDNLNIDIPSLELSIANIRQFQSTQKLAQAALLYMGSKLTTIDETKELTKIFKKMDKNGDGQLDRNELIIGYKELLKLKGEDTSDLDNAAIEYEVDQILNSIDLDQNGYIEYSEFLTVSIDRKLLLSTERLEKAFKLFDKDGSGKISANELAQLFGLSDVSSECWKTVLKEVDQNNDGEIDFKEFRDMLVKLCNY

O=[N+]([O-])c1ccccc1C=NNc1ccnc2cc(Cl)ccc12
inactive: inhibition [2] -5% | inhibition [3] 3% | outcome [5] | outcome [6] | outcome [7] | outcome [8]
active: growth inhibition [1] 89% | growth inhibition [4] 101%

C=C(NC(=O)C1CCCCC1)C(=O)OC
inactive: growth inhibition [1] 3% | inhibition [2] 15% | inhibition [3] -4% | outcome [5] | outcome [6] | outcome [7] | outcome [8]
active: growth inhibition [4] 93%

CCCCOP(=O)(COc1ccc(CCN(CC(O)COc2cccc3[nH]c4ccccc4c23)CC(O)COc2cccc3[nH]c4ccccc4c23)cc1)C1CCCCC1 (stereo not drawn)
inactive: inhibition [2] 7% | inhibition [3] 4% | outcome [5] | outcome [6] | outcome [7] | outcome [8]
active: growth inhibition [1] 92% | growth inhibition [4] 89%

Cc1nc(N)nc(N)c1C#CC1CCCC1
active: inhibition [2] 68% | growth inhibition [4] 96%
inactive: growth inhibition [1] 2% | inhibition [3] 4% | outcome [5] | outcome [6] | outcome [7] | outcome [8]

COC(=O)c1cc(/C(C)=N/Nc2nc3ccccc3[nH]2)ccc1O
inactive: inhibition [2] 9% | inhibition [3] -1% | outcome [5] | outcome [6] | outcome [7] | outcome [8]
active: growth inhibition [1] 75% | growth inhibition [4] 101%

CN1CCCC(COc2cc3c(cc2Br)CCN3C(=O)Nc2ccc(-c3ccncc3)c(Cl)c2)C1 (stereo not drawn)
active: growth inhibition [1] 96% | inhibition [2] 99% | growth inhibition [4] 100%
inactive: inhibition [3] -2% | outcome [5] | outcome [6] | outcome [7] | outcome [8]

Fc1ccc2nc(-c3cccc(-c4ccc(CNCCN5CCNCC5)cc4)c3)[nH]c2c1
active: growth inhibition [4] 90%
inactive: growth inhibition [1] -3% | inhibition [2] 9% | inhibition [3] -2% | outcome [5] | outcome [6] | outcome [7] | outcome [8]

COc1ccc(O)cc1Cc1cnc2nc(N)nc(N)c2c1C
active: growth inhibition [1] 97% | inhibition [2] 67% | growth inhibition [4] 92%
inactive: inhibition [3] -2% | outcome [5] | outcome [6] | outcome [7] | outcome [8]

O=C(NC1CCN(Cc2ccccc2)CC1)c1cc(C(=O)NC2CCN(Cc3ccccc3)CC2)cc(C(=O)NC2CCN(Cc3ccccc3)CC2)c1
active: growth inhibition [1] 100% | growth inhibition [4] 100%
inactive: inhibition [2] 13% | inhibition [3] 1% | outcome [5] | outcome [6] | outcome [7] | outcome [8]

Clc1cnc2ccc3c(c2c1CCN1CCC(NCc2cc4c(cn2)OCCO4)CC1)OCCO3
active: growth inhibition [4] 92%
inactive: growth inhibition [1] 18% | inhibition [2] 3% | inhibition [3] -2% | outcome [5] | outcome [6] | outcome [7] | outcome [8]

CCOC(=O)c1c(C)n(-c2ccccc2)c2ccc(OC(=O)c3ccc(S(=O)(=O)N(CC)CC)cc3)cc12
active: growth inhibition [1] 63% | growth inhibition [4] 94%
inactive: inhibition [2] -6% | inhibition [3] -3% | outcome [5] | outcome [6] | outcome [7] | outcome [8]

COc1cc(F)c2ncc(Cl)c(CCN3CCC(NCc4ccc5c(n4)NC(=O)CO5)CC3)c2c1
inactive: growth inhibition [1] 19% | inhibition [2] 20% | inhibition [3] -1% | outcome [5] | outcome [6] | outcome [7] | outcome [8]
active: growth inhibition [4] 89%

NCC1CCCN1Cc1ccc(-c2ccc(-c3nc4ccc(C(F)(F)F)cc4[nH]3)cc2)cc1 (stereo not drawn)
active: growth inhibition [1] 98% | growth inhibition [4] 101%
inactive: inhibition [2] 35% | inhibition [3] 3% | outcome [5] | outcome [6] | outcome [7] | outcome [8]

COc1ccc(NC(=O)/C=C/c2ccccc2Cl)cc1OCCN1CCN(c2ccncc2)CC1
active: growth inhibition [1] 52% | growth inhibition [4] 101%
inactive: inhibition [2] 7% | inhibition [3] -2% | outcome [5] | outcome [6] | outcome [7] | outcome [8]

CS(=O)(=O)NCCCNCc1cccc(-c2ccc(-c3nc4ccc(C(F)(F)F)cc4[nH]3)s2)c1
inactive: inhibition [2] 11% | inhibition [3] -8% | outcome [5] | outcome [6] | outcome [7] | outcome [8]
active: growth inhibition [1] 51% | growth inhibition [4] 100%

Cc1ccccc1C1CCN(C2CCC(NC(=O)c3cc(-c4ccccc4)oc3C)CC2)CC1 (stereo not drawn)
inactive: growth inhibition [1] 32% | inhibition [2] 46% | inhibition [3] 0% | outcome [5] | outcome [6] | outcome [7] | outcome [8]
active: growth inhibition [4] 100%

CO/C(=C\C=C\c1cc2cc(Cl)c(Cl)cc2[nH]1)C(=O)NCCCN1CCN(c2ccc(OC)cc2)CC1
active: growth inhibition [4] 99%
inactive: growth inhibition [1] 44% | inhibition [2] 40% | inhibition [3] -7% | outcome [5] | outcome [6] | outcome [7] | outcome [8]

COc1cc(SC)ccc1C(=O)N1CC(C)CC(C)C1 (stereo not drawn)
active: growth inhibition [1] 66% | growth inhibition [4] 98%
inactive: inhibition [2] 5% | inhibition [3] -8% | outcome [5] | outcome [6] | outcome [7] | outcome [8]

CCc1c[nH]c2c(N(c3ccccc3)S(C)(=O)=O)cc(C(=O)N[C@@H](Cc3ccccc3)[C@H](O)CNCc3cccc(C(F)(F)F)c3)cc12
active: growth inhibition [1] 98% | growth inhibition [4] 93%
inactive: inhibition [2] 20% | inhibition [3] 1% | outcome [5] | outcome [6] | outcome [7] | outcome [8]

Cc1ccccc1OCCCN1CCN(CC(c2ccc(F)cc2)N2CCN(C(C)C)CC2)CC1 (stereo not drawn)
inactive: inhibition [2] 20% | inhibition [3] 2% | outcome [5] | outcome [6] | outcome [7] | outcome [8]
active: growth inhibition [1] 64% | growth inhibition [4] 99%

CN1CC[C@@H](Oc2cc(C(=O)NCc3ccc(Cl)c(Cl)c3)ccc2C(F)(F)F)C1
inactive: growth inhibition [1] 4% | inhibition [2] 8% | inhibition [3] 2% | outcome [5] | outcome [6] | outcome [7] | outcome [8]
active: growth inhibition [4] 88%

COc1cc2nc(NCC3CCCO3)n3nc(-c4ccccc4)nc3c2cc1OC (stereo not drawn)
inactive: inhibition [2] -9% | inhibition [3] -7% | outcome [5] | outcome [6] | outcome [7] | outcome [8]
active: growth inhibition [1] 97% | growth inhibition [4] 92%

CC(Cc1ccc(C(=O)N2CCN(C(=O)c3ccc(CC(C)NCCc4cccc(Cl)c4)cc3)CC2)cc1)NCCc1cccc(Cl)c1 (stereo not drawn)
active: growth inhibition [1] 85% | inhibition [2] 99% | growth inhibition [4] 101%
inactive: inhibition [3] -4% | outcome [5] | outcome [6] | outcome [7] | outcome [8]

Cc1ccccc1Nc1cc(Nc2ccccc2C)c2ccccc2n1
active: growth inhibition [1] 93% | growth inhibition [4] 96%
inactive: inhibition [2] 28% | inhibition [3] -1% | outcome [5] | outcome [6] | outcome [7] | outcome [8]

CCCN1CCC(NCc2cn(C)nc2-c2ccc(Oc3ccccc3)cc2)CC1
inactive: growth inhibition [1] 44% | inhibition [2] 34% | inhibition [3] -3% | outcome [5] | outcome [6] | outcome [7] | outcome [8]
active: growth inhibition [4] 88%

CS(=O)(=O)N1CC2(CCN(CCC(NC(=O)NCc3ccccc3Cl)c3ccc(Cl)c(Cl)c3)CC2)c2ccccc21 (stereo not drawn)
inactive: inhibition [2] 12% | inhibition [3] -7% | outcome [5] | outcome [6] | outcome [7] | outcome [8]
active: growth inhibition [1] 98% | growth inhibition [4] 85%

NCc1ccc(CNCc2cccc(-c3ccc(-c4nc5ccccc5[nH]4)cc3)c2)cc1
active: growth inhibition [1] 58% | growth inhibition [4] 100%
inactive: inhibition [2] 10% | inhibition [3] -8% | outcome [5] | outcome [6] | outcome [7] | outcome [8]

Cn1nc(-c2ccccc2F)c2cc(C(=O)Nc3cccnc3)sc21
active: growth inhibition [1] 82% | growth inhibition [4] 92%
inactive: inhibition [2] 5% | inhibition [3] 3% | outcome [5] | outcome [6] | outcome [7] | outcome [8]

O=C(Nc1cccc(CN2CCN(Cc3cccc(O)c3)CC2)c1)c1ccc(Cl)c(Cl)c1
active: growth inhibition [4] 100%
inactive: growth inhibition [1] 35% | inhibition [2] 28% | inhibition [3] -1% | outcome [5] | outcome [6] | outcome [7] | outcome [8]

CCOc1ccc(C2CCN(CCCCNC(=O)c3ccc(NC(=O)c4ccc(Cl)cc4)cc3)CC2)c(Cl)c1
active: growth inhibition [1] 96% | growth inhibition [4] 101%
inactive: inhibition [2] 32% | inhibition [3] -2% | outcome [5] | outcome [6] | outcome [7] | outcome [8]

O=C(NCc1cccc(Br)c1)c1ccc(CNC2CCN(Cc3ccccc3)CC2)cc1
active: growth inhibition [4] 100%
inactive: growth inhibition [1] 49% | inhibition [2] 3% | inhibition [3] 4% | outcome [5] | outcome [6] | outcome [7] | outcome [8]

CCCNCc1ccc(-c2ccc(CN(CCOC)C(=O)[C@H]3CCCO3)cc2)nc1
active: growth inhibition [4] 98%
inactive: growth inhibition [1] 6% | inhibition [2] 1% | inhibition [3] -3% | outcome [5] | outcome [6] | outcome [7] | outcome [8]

O=C(Nc1ccc(Cl)cc1)c1cc(Cl)ccc1NC(=O)C1(c2ccc(Cl)cc2)CCCC1
inactive: growth inhibition [1] 29% | inhibition [2] 13% | inhibition [3] -4% | outcome [5] | outcome [6] | outcome [7] | outcome [8]
active: growth inhibition [4] 85%

COc1cc2nc(N3CCC(C(N)=O)CC3)nc(NCc3ccccc3)c2cc1OC
active: growth inhibition [4] 100%
inactive: growth inhibition [1] 23% | inhibition [2] 23% | inhibition [3] -7% | outcome [5] | outcome [6] | outcome [7] | outcome [8]

O=C(Nc1cccc(CN2CCCN(Cc3cccnc3)CC2)c1)c1cc2ccccc2s1
inactive: growth inhibition [1] 28% | inhibition [2] 15% | inhibition [3] 1% | outcome [5] | outcome [6] | outcome [7] | outcome [8]
active: growth inhibition [4] 92%

CCCCNC(=O)[C@@H](NC(=O)c1ccc(O)c(-c2ccc(Cl)c(Cl)c2)c1)C(C)C
active: growth inhibition [1] 98% | growth inhibition [4] 97%
inactive: inhibition [2] -4% | inhibition [3] 2% | outcome [5] | outcome [6] | outcome [7] | outcome [8]
